Results taken from PubChem BioAssay (EPA / NIEHS).
Calls of active or inactive are those of the source. How the source made its calls: active means hit-call score of the fitted dose curve at least 0.9, where 1 is the maximum; inactive means score below 0.9.

What follows are compounds tested on Transforming Growth Factor (TGFB1), TGFB1 (gene 7040) (assay: LTEA_HepaRG_TGFB1: Life Technologies and Expression Analysis (LTEA) Assay for Transforming Growth Factor (TGFB1) Transporter using HepaRG (AID 2283533)). Settings: mRNA level, 48 h; actives raise or lower the signal.
Protocol: LTEA_HepaRG is a cell based, multiplexed-readout assay that uses HepaRG, a human liver cell line, with measurements taken at 48 hours after chemical dosing on a 96-well plate.LTEA_HepaRG_TGFB1 is one of 102 assay component(s) measured in the LTEA HepaRG cell culture assay. It is a marker of Cell proliferation, survival, death.Data from the assay component LTEA_HepaRG_TGFB1 was analyzed into 1 endpoint. This assay endpoint, LTEA_HepaRG_TGFB1, was analyzed with bidirectional fitting relative to DMSO as the negative control and baseline of activity. Using a type of inducible reporter, measures of mRNA induction for gain or loss-of-signal activity can be used to understand regulation of transcription factor activity. To generalize the intended target to other relatable targets, this assay endpoint is annotated to the growth factor intended target family, where the subfamily is transforming growth factor beta.
A total of 1060 chemcials from the ToxCast library were tested in eight-point concentration-response experiments. Cell culture and cytotoxicity assays were conducted at Thermo Fisher Scientific's Custom Services facility (Madison, WI). A single lot of human HepaRG cells (Thermo Fisher Scientific, Frederick, MD) was used for the cell culture experiments. 96-well format collagen type I coated plates of human HepaRG cells were prepared using established methods. Briefly, cryopreserved HepaRG cells were thawed, plated at a density of approximately 100,000 cells/well in HepaRG Thaw, Plate, and General Purpose media (HPRG770, Thermo Fisher Scientific), and incubated for 48 hours. 0.5% DMSO was selected as vehicle control to balance the requisite need of DMSO in HepaRG cultures to maintain differentiation (for example, baseline metabolism, proportions of hepatocytes vs. cholangiocytes), while enabling further hepatic receptor pathway activation (for example, PXR and CAR) in response to chemical exposure. 48 hours after plating, the culture medium was replaced with HepaRG Serum-Free Incudtion Media. Cells were exposed to each test chemical in duplicate and maintained in CO2 incubators for another 48 hours. Chemical plates were thawed to room temperature and 200x concentrations of treatment groups were prepared. 8-point conentration-reponse curves were made with the highest exposure at 100 uM, followed by half-log dilutions, all in 0.5% DMSO. Each test plate contained variouse controls, induction positive controls (1mM phenobarbital), cytotoxicity positive controls ([…] aflatoxin B1), vehicle controls (0.5% DMSO), and total lysis controls (0.5% DMSO). Cell morphology images were taken using an Essen IncuCyte FLR automated microscope, with six 96-well plates imaged in about 24 minutes. Images were captured and exported and JPEG files. Spent culture media was transfered to black-well plates for the LDH assay, and remaining media was sorted at -80 C for later use. Cells were treated with RLT buffer and frozen until shipped for gene expression analysis. Total RNA was isolated from the cell suspension in 75 uL of Buffer RLT (Qiagen, Germantown, MD 20874) by Quintiles/Expression Analysis (Durham, NC) using a custom isolation procedure. Total RNA from each plate well was transferred to a preamplification plate. Fluidigm's 96.96 Dynamic ArrayTM (Fluidigm, Amsterdam, the Netherlands) technology was used for gene expression analyses by quantitative reverse transcription polymerase chain reaction (qRT-PCR, performed by Quintiles/Expression Analysis, Durham, NC)89. Standard TaqManTM Assays (Applied Biosystems/ThermoFisher Scientific, Foster City, CA) were used to assess the expression of 93 genes selected based on their selectivity and sensitivity to important hepatic receptors known to be modulated by environmental chemicals; importance in human hepatocyte functionality; and hepatotoxicity. […]

Row | SMILES | outcome | AC50
1 | CCOC(=O)C(C)OC(=O)c1cc(Oc2ccc(C(F)(F)F)cc2Cl)ccc1[N+](=O)[O-] (stereo not given) | inactive | 
2 | COP(=S)(OC)Oc1ccc([N+](=O)[O-])c(C)c1 | inactive | 
3 | Cc1cc(C)nc(Nc2ccccc2)n1 | inactive | 
4 | O=P(O)(O)CCCl | inactive | 
5 | CCSC(=O)N1CCCCCC1 | inactive | 
6 | CCNC(=O)NC(=O)C(C#N)=NOC | inactive | 
7 | CS(=O)(=O)c1ccc(C(=O)C2C(=O)CCCC2=O)c([N+](=O)[O-])c1 | inactive | 
8 | COP(=O)(OC)O/C(C)=C/C(=O)N(C)C | inactive | 
9 | CCN(CC)c1nc(C)cc(OP(=S)(OC)OC)n1 | inactive | 
10 | CC(C)C1(C)N=C(c2ncccc2C(=O)O)NC1=O (stereo not given) | inactive | 
11 | COC(=O)c1c(C(F)F)nc(C(F)(F)F)c(C2=NCCS2)c1CC(C)C | inactive | 
12 | C=CCOC(=O)C(C)(C)OC(=O)c1cc(-n2c(=O)cc(C(F)(F)F)n(C)c2=O)ccc1Cl | inactive | 
13 | O=C(O)c1c(Cl)ccc2cc(Cl)cnc12 | inactive | 
14 | CCOP(=O)(OCC)Oc1nc(Cl)c(Cl)cc1Cl | inactive | 
15 | Nc1c(Cl)c(Cl)nc(C(=O)O)c1Cl | inactive | 
16 | CC(C)Nc1nc(Cl)nc(NC(C)C)n1 | inactive | 
17 | O=C(Nc1ccccc1-c1ccc(Cl)cc1)c1cccnc1Cl | inactive | 
18 | CC(C)=CC1C(C(=O)OCc2coc(Cc3ccccc3)c2)C1(C)C (stereo not given) | inactive | 
19 | Clc1cccc(C(Cl)(Cl)Cl)n1 | inactive | 
20 | CC1(C)CON(Cc2ccccc2Cl)C1=O | inactive | 

Row | SMILES | outcome | AC50
21 | COC(=O)NS(=O)(=O)c1ccc(N)cc1 | inactive | 
22 | Nc1cnn(-c2ccccc2)c(=O)c1Cl | inactive | 
23 | CN=C=S | inactive | 
24 | COC(=O)N(C(=O)N1CO[C@@]2(C(=O)OC)Cc3cc(Cl)ccc3C2=N1)c1ccc(OC(F)(F)F)cc1 | inactive | 
25 | CNC(=O)Oc1cccc2ccccc12 | inactive | 
26 | CC1(C)C(C(=O)OC(C#N)c2cccc(Oc3ccccc3)c2)C1(C)C (stereo not given) | inactive | 
27 | O=c1n(Cl)c(=O)n(Cl)c(=O)n1Cl | inactive | 
28 | CS(=O)(=O)c1cc(C(F)(F)F)ccc1C(=O)c1cnoc1C1CC1 | inactive | 
29 | COCC(C)N(C(=O)CCl)c1c(C)csc1C (stereo not given) | inactive | 
30 | COC(=O)NC(=S)Nc1ccccc1NC(=S)NC(=O)OC | inactive | 
31 | CNC(=O)N(C)c1nnc(C(C)(C)C)s1 | inactive | 
32 | CCOc1cc(C(C)(C)C)ccc1C1COC(c2c(F)cccc2F)=N1 (stereo not given) | inactive | 
33 | CCCCOCN(C(=O)CCl)c1c(CC)cccc1CC | inactive | 
34 | CCNP(=S)(OC)O/C(C)=C/C(=O)OC(C)C (stereo not given) | inactive | 
35 | CC(C)N1C(=O)N(c2ccccc2)CSC1=NC(C)(C)C | inactive | 
36 | Cc1cnc(C2=NC(C)(C(C)C)C(=O)N2)c(C(=O)O)c1 (stereo not given) | inactive | 
37 | COc1cc(OC)nc(NC(=O)NS(=O)(=O)c2ncccc2OCC(F)(F)F)n1 | inactive | 
38 | CCOc1nc(F)cc2nc(S(=O)(=O)Nc3c(Cl)cccc3Cl)nn12 | inactive | 
39 | Clc1nc(Cl)nc(Nc2ccccc2Cl)n1 | inactive | 
40 | CCCCC(C#N)(Cn1cncn1)c1ccc(Cl)cc1 (stereo not given) |  | 50 µM (active)
